# An excerpt weighted towards active compounds, which were near 3.6% of everything screened.
# Pf apPOL inh = Pf-apPOL DNA polymerase inhibition | Recombinant Pf-apPOL, molecular beacon fluorescence, 1.5 h | inhibition, % at 10 µM | actives 0.25% (n = 210,000) | AID 1794808
# mHTT CaM bind = inhibitors of human mutant huntingtin-calmodulin interaction; AID 1671202; actives 3.6% (n = 190,000); inhibition, % at 15 µM; AlphaScreen His-mHTT/GST-CaM binding, luminescence; P42858;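 further: 0% = both proteins with DMSO and 100% = one protein alone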
# The depositor's hits bear a star; / = no result shown. No stated cut-off is given here; in the data, active means inhibition above about 50%; inactive means the rest.
SMILES,Pf apPOL inh,mHTT CaM bind
O=C(NCc1nc2ccccc2[nH]1)c1coc(NC(=O)c2cccs2)n1,1.0,1.1
O=C(NCC1CCCO1)c1cc2n(n1)C(C(F)(F)F)CC(c1ccc(Cl)c(Cl)c1)N2 (stereo not drawn),-7.8,54.0*
Cc1cccc(-c2cnc(N3CCC(C(=O)Nc4ccc(F)cc4)CC3)nc2)c1,0.9,100.1*
CC1Cc2c(NC(=O)c3ccc(Br)o3)nn(C)c2NC1=O (stereo not drawn),-0.1,52.5*
O=C(C1CCN(Cc2ccc(OCc3ccccc3)cc2)CC1)N1CCN(c2ccccc2)CC1,-6.8,63.3*
COc1cccc(NC(=O)N2CCC(c3ccccc3)C2)c1OC (stereo not drawn),-10.2,-13.9
CCOc1ccc(C(=O)N2CCc3c(c(C(=O)NCc4cccc(C)c4)nn3C)C2)cc1,-11.0,-0.8
Oc1ccc(O)c(C2=NN3C(C2)c2ccccc2OC3c2cccs2)c1 (stereo not drawn),16.4,66.8*
O=c1[nH]c2ccc(Cl)cc2c(-c2ccccc2)c1C1=NOC(c2ccccc2)C1 (stereo not drawn),-9.5,100.0*
CC(C)NC(=O)N(C)CC1CC(c2cccc(F)c2)=NO1 (stereo not drawn),-6.2,-3.8
COc1ccc(CN([C@H](CO)CC(C)C)S(=O)(=O)N(Cc2ccccc2)[C@H](CO)CC(C)C)cc1,-1.2,97.8*
O=C(NCCc1ccccc1)N1CCCC1c1nc(-c2ccccc2)no1 (stereo not drawn),0.3,0.5
CN(C)CCN(C(=O)c1ccc2c(c1)CCCC2)c1nc2ccccc2s1,-1.7,48.6
COc1ccccc1N(CC(=O)NCc1ccco1)S(C)(=O)=O,-9.3,4.0
CSc1nn(CO)c(=S)s1,-13.0,/
O=C(O)CN1C(=O)/C(=C2/SC(N3CCOCC3)=NC2=O)c2cc(Br)ccc21,2.5,-0.4
Oc1c(C=Nc2ccc(F)cc2)[nH]c2ccc(Br)c(Cl)c12,9.9,5.0
Cc1ccc(NC(=O)C2CCCN(c3cnn(C)c(=O)c3)C2)cc1C (stereo not drawn),-2.6,0.9
O=C(Nc1ccccc1Cl)N1CC2CCCN2c2ccccc21 (stereo not drawn),-2.2,81.4*
CC(C)Sc1ccc(C(F)(F)F)cc1[N+](=O)[O-],-31.0,/
COc1ccc(N2C(=O)C3CCCN3C2c2cccc(C)c2)cc1Cl (stereo not drawn),-4.8,1.1
O=C(CN1C(=O)C2CCCCN2C(=O)c2ccccc21)NCc1ccccc1C(F)(F)F (stereo not drawn),-2.2,9.2
O=C(Nc1ncccc1Cl)c1cccc(F)c1,-95.9,2.5
O=C1NC(=Nc2ccccc2)S/C1=C/c1cccc(O)c1,-1.8,25.0
CC(=O)N1CCc2sc(S(=O)(=O)Nc3ccccc3C)cc2C1,-1.2,6.4
SMILES,Pf apPOL inh,mHTT CaM bind
Cc1sc(NC(=O)c2ccc(Br)o2)c(C#N)c1C,-2.3,-1.0
CCOc1ccccc1C(=O)NCCC1CCN(C(=O)c2ccc(C)cc2)CC1,-2.0,30.1
NC(=O)Cc1csc(NC(=O)CCc2cccc(Oc3ccc(F)cc3)c2)n1,-3.9,20.6
Cc1ccc(S(=O)(=O)Nc2cccc3ccc(-n4nc(C)cc4C)nc23)cc1,60.3*,0.7
COc1ccc(C(=O)Nc2ccc(C(C)=O)cc2)cc1,-3.2,1.8
O=C1NC(=O)C(=Cc2cn(Cc3ccccc3F)c3ccccc23)C(=O)N1,1.3,-1.0
COc1ccc(NC(=O)C(=O)NCC(C)(O)C2CC2)cc1 (stereo not drawn),-1.4,-16.0
Clc1cccc(CNc2cc3c(cc2Br)OCCO3)c1,-3.8,88.0*
N#CCC[C@@H]1CC[C@]2(CCCN(C(=O)c3ccccc3)C2)O1,-9.7,-11.9
CN(C)c1nn(CC(=O)Nc2ccc(F)c(Cl)c2)c(=O)c2ccccc12,-2.3,-3.6
Cc1cc(-c2nnc(NC(=O)c3ccn(C)n3)o2)c(C)o1,-6.4,67.5*
OCC1OC(Nc2ccc(Cl)cc2)CC1O (stereo not drawn),/,-1.9
O=C(c1nn2c(c1Cl)NC(c1ccccc1)CC2C(F)(F)F)N1CCc2ccccc2C1 (stereo not drawn),-2.8,72.0*
Oc1c(C=NCCc2ccccc2)[nH]c2ccc(Br)c(Cl)c12,-1.4,86.0*
Cc1cc(OCCNCCO)cc(C)c1Cl,-1.6,3.8
Cc1ccc(C2CC(c3ccccc3F)=NN2C(=O)CN2CCOCC2)c(C)c1 (stereo not drawn),0.6,83.2*
CC(C)n1cc2cc(C(=O)N3CCN(Cc4cccc(F)c4)CC3)sc2c1,2.8,70.9*
CCCn1cc2c3c(cccc31)CN(C(=O)Nc1ccc(OC)cc1)CC2,0.2,12.5
Cc1ccc(NC(=O)CS(=O)(=O)c2cn(C)c3ccccc23)cc1,-3.9,3.0
N#CCCc1cccc(NC(=O)c2cc3n(n2)C(C(F)(F)F)CC(c2ccc(Cl)cc2)N3)c1 (stereo not drawn),-0.1,74.0*
COc1ccccc1CNC(=O)C1CCN(c2cc(N3CCSCC3)ncn2)CC1,-0.8,7.0
Cc1ccc(/C=C2/N=C(c3c(-c4ccccc4)noc3C)OC2=O)cc1,2.7,-2.0
COc1ccc(C(=O)N2CCN(c3cc(C)ccc3C)C(=O)C2C)cc1 (stereo not drawn),-5.5,-2.7
Cc1ccc(-c2csc(Nc3ccc(O)cc3)n2)cc1C,2.5,86.3*
COc1ccccc1NC(=O)C(Cc1ccccc1)NS(=O)(=O)c1ccc(C)cc1 (stereo not drawn),-4.6,9.5
SMILES,Pf apPOL inh,mHTT CaM bind
COc1ccc(C(NC(=O)CCc2ccccc2)c2ccc3cccnc3c2O)cc1 (stereo not drawn),10.4,100.0*
COCCN=C1Nc2ccccc2CNC12CCN(C(=O)Cc1cccc(C)c1)C2 (stereo not drawn),-3.4,19.6
O=C(c1cccnc1N1CCCCC1)N1CCOCC1,-4.5,1.5
CNC(=O)C1CN(C(=O)c2cc(OC)c(OC)c(OC)c2)CC12CCCC2 (stereo not drawn),-0.4,-7.5
CCn1cc(C2=CCN(C(=O)Nc3ccc4c(c3)OCCO4)CC2)c2cccnc21,-4.0,34.4
N#CC(C#N)=C1C(Cl)=C(N2CCCCC2)c2ccccc21,3.4,56.0*
O=C(Nc1ccc2c(c1)OCO2)C1CN(S(=O)(=O)C2CC2)CC12CCCCC2 (stereo not drawn),0.8,72.9*
COc1ccc(C2CCCN2C(=O)Nc2ccc(C)c(Cl)c2)cc1 (stereo not drawn),-0.7,-10.3
Cc1cc(C)cc(NC(=O)C2CC(=O)N(CCc3c[nH]c4ccc(Cl)cc34)C2)c1 (stereo not drawn),-2.6,100.0*
COc1ccccc1CNc1ccc2c(c1)ncn2C1CCCCC1,-4.0,55.0*
C=CS(=O)(=O)N(Cc1ccccc1)[C@H](CO)CC(C)C,-6.5,-3.1
Cc1ccc(CNC(=O)C(C)C2CCN(S(=O)(=O)c3c(C)noc3C)CC2)cc1 (stereo not drawn),-2.4,-2.1
Nc1ccc2nc(-c3cc(Cl)c(N)c(Cl)c3)[nH]c2c1,1.9,54.0*

# Bioassay records (PubChem)
